Where “and” joins values, the source holds several entries; their conditions need not be identical. Equal values may be shown once. Where a structure was tested more than once in an assay, its records may differ in their call. Calls of active or inactive are those of the source. A call without a number means that no potency is given here. Unless noted, calls follow the shape of the dose curve; as a rule, active = well fitted curve in the direction sought with a large enough effect in the repeat runs; inconclusive = weak or mixed curves; inactive = no such curve, though single readings can be large; an effect the other way counts as inactive or inconclusive.
Assays:
[1] = qHTS assay to identify small molecule antagonists of the androgen receptor (AR) signaling pathway - cell viability counter screen (AID 743033; also: nearly all actives have a fitted effect of over 45% in size; also: potency is read from the fitted curve at half-maximal effect)
[2] = qHTS assay to identify small molecule antagonists of the androgen receptor (AR) signaling pathway using the MDA cell line - cell viability counter screen (AID 743041; also: nearly all actives have a fitted effect of over 45% in size; also: potency is read from the fitted curve at half-maximal effect)
How it was run: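 Same-well cytotoxicity was assessed by CellTiter-Fluor in MDA-kb2 AR-luc cells after 16 h of compound treatment under R1881 agonism.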

[3] = test system: thyroid hormone receptor (rat, GH3 cells); assay: qHTS assay to identify small molecule agonists of the thyroid receptor (TR) signaling pathway (AID 743066; calls by dose curve)
[4] = target: Estrogen receptor (Homo sapiens) (UniProt P03372); assay: qHTS assay to identify small molecule agonists of the estrogen receptor alpha (ER-alpha) signaling pathway using the BG1 cell line (AID 743079); also: nearly all actives have a fitted effect of over 20% in size; also: potency is read from the fitted curve at half-maximal effect
Aromatase (Homo sapiens) = Aromatase (Homo sapiens) (UniProt P11511); assay: qHTS assay to identify aromatase inhibitors (AID 743083); also: nearly all actives have a fitted effect of over 55% in size; also: potency is read from the fitted curve at half-maximal effect
[5] = qHTS assay for identifying genotoxic compounds that show differential cytotoxicity against isogenic chicken DT40 cell lines with known DNA damage response pathways - wild type cell line (AID 743012); also: nearly all actives have a fitted effect of over 60% in size; also: potency is read from the fitted curve at half-maximal effect
How it was run: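 Cells (DT40 wild type, 300/well) are treated with DMSO-dissolved compounds after a ~0.5 h pre-incubation and kept 40 h at 37 C/5% CO2. Viability is then measured by CellTiter-Glo luminescence following 30 min at room temperature.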

[6] = qHTS assay for identifying genotoxic compounds that show differential cytotoxicity against isogenic chicken DT40 cell lines with known DNA damage response pathways - Rev3 mutant cell line (AID 743014); also: nearly all actives have a fitted effect of over 55% in size; also: potency is read from the fitted curve at half-maximal effect
[7] = qHTS assay to identify small molecule antagonists of the thyroid receptor (TR) signaling pathway - cell viability counter screen (AID 743064); also: nearly all actives have a fitted effect of over 50% in size; also: potency is read from the fitted curve at half-maximal effect
How it was run: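 Compounds were tested on GH3.TRE-Luc cells in the presence of T3 at 1 nM final. Following 23.5 h at 37 °C, cell viability was quantified by CellTiter-Fluor.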

[8] = qHTS assay to identify small molecule antagonists of the thyroid receptor (TR) signaling pathway (AID 743065); also: nearly all actives have a fitted effect of over 55% in size; also: potency is read from the fitted curve at half-maximal effect
How it was run: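 GH3.TRE-Luc rat pituitary cells (two TREs driving luciferase) were dosed with compound, then stimulated with 1 nM T3 (final) for 23.5 h at 37 C. ONE-Glo luminescence was the read-out, with CellTiter-Fluor fluorescence as the cytotoxicity counter-screen.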

[9] = target: Estrogen receptor (Homo sapiens) (UniProt P03372); assay: qHTS assay to identify small molecule antagonists of the estrogen receptor alpha (ER-alpha) signaling pathway (AID 743069; active = well fitted curve in the direction sought with a large enough effect in the signal ratio in the repeat runs, not every such curve was filed as active; inconclusive = weak or mixed curves, or effect the other way; inactive = no such curve, though single readings can be large or run the other way; the % refers to the signal ratio; also: potency is read from the fitted curve at half-maximal effect)
How it was run: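 Reporter cells (ER-alpha-bla, HEK293 background) are conditioned overnight in stripped-serum medium (2% charcoal-stripped FBS). Compound and 17beta-estradiol exposure runs 18 hr at 37C, 5% CO2.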

[10] = qHTS assay to identify small molecule antagonists of the estrogen receptor alpha (ER-alpha) signaling pathway - cell viability counter screen (AID 743074; calls by dose curve;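 also: HEK293 cells carrying ER-alpha-UAS-bla reporter stimulated with 17beta-estradiol; nearly all actives have a fitted effect of over 45% in size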; also: potency is read from the fitted curve at half-maximal effect)
[11] = target: Estrogen receptor (Homo sapiens) (UniProt P03372); assay: qHTS assay to identify small molecule agonists of the estrogen receptor alpha (ER-alpha) signaling pathway (AID 743075; calls by dose curve;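 also: HEK293 GripTite cells with ER-alpha and UAS-driven beta-lactamase reporter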; also: potency is read from the fitted curve at half-maximal effect)
[12] = qHTS assay to identify small molecule antagonists of the estrogen receptor alpha (ER-alpha) signaling pathway using the BG1 cell line (AID 743080; calls by dose curve;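 also: BG1 cells stimulated with 17beta-estradiol alongside compound; nearly all actives have a fitted effect of over 25% in size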; also: potency is read from the fitted curve at half-maximal effect)
How it was run: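 Luciferase inhibition measured with ONE-Glo after 30 min at RT in BG1Luc4E2 cells given test compounds and 17beta-estradiol for 21.5 h at 37 C; CellTiter-Fluor viability read in the same wells beforehand.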

[13] = qHTS assay to identify small molecule antagonists of the estrogen receptor alpha (ER-alpha) signaling pathway using the BG1 cell line - cell viability counter screen (AID 743081);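 also: compound given together with 17beta-estradiol as the ER stimulus; nearly all actives have a fitted effect of over 45% in size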; also: potency is read from the fitted curve at half-maximal effect
[14] = qHTS assay for identifying genotoxic compounds that show differential cytotoxicity against isogenic chicken DT40 cell lines with known DNA damage response pathways - Rad54/Ku70 mutant cell line (AID 743015); also: nearly all actives have a fitted effect of over 60% in size; also: potency is read from the fitted curve at half-maximal effect
[15] = target: Androgen receptor (Homo sapiens) (UniProt P10275); assay: qHTS assay to identify small molecule antagonists of the androgen receptor (AR) signaling pathway (AID 743035; active = well fitted inhibition curve with a large enough effect in the signal ratio in the repeat runs, not every such curve was filed as active; inconclusive = weak or mixed curves, or effect the other way; inactive = no such curve, though single readings can be large or run the other way; the % refers to the signal ratio)
How it was run: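 Antagonism is scored as loss of R1881-driven beta-lactamase reporter expression in HEK293 cells carrying the reporter under a UAS element, after 16 h co-treatment at 37C and a 2 h room-temperature FRET substrate read.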

[16] = target: Androgen receptor (Homo sapiens) (UniProt P10275); assay: qHTS assay to identify small molecule agonists of the androgen receptor (AR) signaling pathway (AID 743036; active = well fitted activation curve with a large enough effect in the signal ratio in the repeat runs, with a control signal flat, not every such curve was filed as active; inconclusive = weak or mixed curves, or effect the other way; inactive = no such curve, though single readings can be large or run the other way; the % refers to the signal ratio)
How it was run: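 Beta-lactamase under UAS control, stably integrated in HEK293 GripTite cells, reports receptor activation. After 16 h compound treatment, cells received FRET substrate for 2 h at room temperature before fluorescence reading.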

[17] = target: Androgen receptor (Homo sapiens) (UniProt P10275); assay: qHTS assay to identify small molecule agonists of the androgen receptor (AR) signaling pathway using the MDA cell line (AID 743040; also: nearly all actives have a fitted effect of over 20% in size)
How it was run: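 Human breast carcinoma MDA-kb2 reporter cells (MMTV-luc, AR/GR elements) were treated for 16 h at 37C in 0% CO2 following a 5 h settling period. Signal was quantified by ONE-Glo luminescence.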

[18] = target: Androgen receptor (Homo sapiens) (UniProt P10275); assay: qHTS assay to identify small molecule antagonists of the androgen receptor (AR) signaling pathway using the MDA cell line (AID 743042; also: nearly all actives have a fitted effect of over 55% in size)
How it was run: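 MDA-kb2 breast carcinoma cells carrying MMTV-luciferase (AR/GR responsive) were co-treated with compounds and the agonist R1881 for 16 h at 37C. Inhibition read as ONE-Glo luminescence; CellTiter-Fluor fluorescence measured in parallel for cytotoxicity.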

Androgen receptor (Homo sapiens), sequence (P10275 whole entry, looked up): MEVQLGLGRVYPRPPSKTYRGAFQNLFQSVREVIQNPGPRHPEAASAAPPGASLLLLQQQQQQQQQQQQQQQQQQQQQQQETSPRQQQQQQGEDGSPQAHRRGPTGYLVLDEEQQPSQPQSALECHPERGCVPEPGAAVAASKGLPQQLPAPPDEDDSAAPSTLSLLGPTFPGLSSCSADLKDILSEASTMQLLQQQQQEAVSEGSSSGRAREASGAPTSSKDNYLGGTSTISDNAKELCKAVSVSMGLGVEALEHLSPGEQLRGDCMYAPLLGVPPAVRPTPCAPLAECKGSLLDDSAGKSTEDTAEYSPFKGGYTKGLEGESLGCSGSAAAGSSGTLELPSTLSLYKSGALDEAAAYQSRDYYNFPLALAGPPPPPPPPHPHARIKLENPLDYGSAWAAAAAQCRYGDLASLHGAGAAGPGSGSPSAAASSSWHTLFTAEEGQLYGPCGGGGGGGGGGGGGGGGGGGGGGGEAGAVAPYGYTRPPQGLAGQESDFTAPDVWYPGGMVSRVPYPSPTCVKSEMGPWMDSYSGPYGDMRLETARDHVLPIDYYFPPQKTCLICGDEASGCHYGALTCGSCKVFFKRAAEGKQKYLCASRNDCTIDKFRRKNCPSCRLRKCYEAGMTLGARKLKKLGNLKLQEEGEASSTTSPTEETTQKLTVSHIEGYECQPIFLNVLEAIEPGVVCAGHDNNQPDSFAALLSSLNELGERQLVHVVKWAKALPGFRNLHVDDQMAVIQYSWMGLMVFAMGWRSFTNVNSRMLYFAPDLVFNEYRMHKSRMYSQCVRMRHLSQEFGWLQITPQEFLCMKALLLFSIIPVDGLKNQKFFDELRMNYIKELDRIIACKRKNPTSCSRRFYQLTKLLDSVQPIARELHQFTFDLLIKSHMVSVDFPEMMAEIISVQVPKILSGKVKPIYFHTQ
Aromatase (Homo sapiens), sequence (P11511 whole entry, looked up): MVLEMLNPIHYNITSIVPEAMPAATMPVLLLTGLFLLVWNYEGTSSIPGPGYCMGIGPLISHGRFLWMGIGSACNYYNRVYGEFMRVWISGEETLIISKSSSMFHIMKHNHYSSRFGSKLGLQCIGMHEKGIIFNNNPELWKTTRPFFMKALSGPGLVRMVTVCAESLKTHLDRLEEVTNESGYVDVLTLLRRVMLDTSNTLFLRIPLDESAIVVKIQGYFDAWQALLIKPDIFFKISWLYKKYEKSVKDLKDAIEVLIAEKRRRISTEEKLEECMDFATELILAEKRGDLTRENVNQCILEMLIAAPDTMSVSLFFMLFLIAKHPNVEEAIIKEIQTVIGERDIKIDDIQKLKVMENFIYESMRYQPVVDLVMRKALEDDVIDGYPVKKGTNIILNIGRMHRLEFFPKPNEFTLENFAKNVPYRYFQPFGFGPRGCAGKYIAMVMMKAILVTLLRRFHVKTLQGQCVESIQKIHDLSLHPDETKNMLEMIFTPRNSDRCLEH
Estrogen receptor (Homo sapiens), sequence (P03372 whole entry, looked up): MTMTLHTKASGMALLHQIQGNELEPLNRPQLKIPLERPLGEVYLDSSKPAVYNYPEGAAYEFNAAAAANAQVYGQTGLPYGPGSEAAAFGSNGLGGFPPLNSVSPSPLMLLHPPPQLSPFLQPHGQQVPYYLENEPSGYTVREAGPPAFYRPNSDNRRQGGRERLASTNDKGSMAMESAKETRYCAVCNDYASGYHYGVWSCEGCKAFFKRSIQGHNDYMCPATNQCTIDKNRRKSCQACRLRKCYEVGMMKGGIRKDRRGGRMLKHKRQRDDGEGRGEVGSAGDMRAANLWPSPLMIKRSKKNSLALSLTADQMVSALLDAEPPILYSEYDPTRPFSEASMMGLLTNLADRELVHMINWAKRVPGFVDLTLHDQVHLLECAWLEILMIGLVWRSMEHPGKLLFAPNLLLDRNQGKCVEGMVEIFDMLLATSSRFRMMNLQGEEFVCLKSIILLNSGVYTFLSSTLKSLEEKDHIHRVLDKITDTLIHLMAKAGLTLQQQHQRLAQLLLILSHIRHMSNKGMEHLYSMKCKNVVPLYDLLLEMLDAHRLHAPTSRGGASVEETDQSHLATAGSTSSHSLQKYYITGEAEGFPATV

O=[N+]([O-])c1c2ccccc2cc2ccccc12
Potency [1]: inactive
Potency [2]: inactive
outcome [3]: inactive
Potency [4]: 42.9 µM (active)
Potency (Aromatase (Homo sapiens)): inactive

N#CCCC(Br)(C#N)CBr (configuration not stated)
Potency [5]: 4.33 µM (active)
Potency [6]: 6.11 µM (active)
Potency [1]: 24.5 µM (active)
Potency [7]: 15.4 µM (active)
Potency [8]: 13.7 µM (active)
outcome [3]: inactive
Potency [9]: inactive
Potency [10]: inactive
Potency [11]: inactive
Potency [4]: inactive
Potency [12]: inactive
Potency [13]: inactive
Potency (Aromatase (Homo sapiens)): 24.3 µM (active)

CCc1nn(C)c(C(=O)NCc2ccc(C(C)(C)C)cc2)c1Cl
Potency [5]: 0.077 µM (active)
Potency [6]: 0.0863 µM (active)
Potency [1]: 0.195 µM (active)
Potency [2]: 0.0863 µM (active)
Potency [8]: 0.77 µM (active)
Potency [12]: 0.0243 µM (active)
Potency [13]: 30.6 µM (active)
Potency (Aromatase (Homo sapiens)): 61.1 µM (active)

[Cl][Sb]([Cl])[Cl]
Potency [5]: inactive
Potency [6]: inactive
Potency [1]: inactive
Potency [7]: 17.2 µM (active)
outcome [3]: inactive
Potency [10]: inactive
Potency [13]: inactive
Potency (Aromatase (Homo sapiens)): inactive

c1ccc(OCC2CO2)cc1 (configuration not stated)
Potency [2]: inactive
Potency [7]: inactive
Potency [8]: inactive
outcome [3]: inactive
Potency [10]: inactive
Potency [13]: inactive
Potency (Aromatase (Homo sapiens)): inactive

Cc1c(Cl)c(=O)oc2cc(OP(=O)(OCCCl)OCCCl)ccc12
Potency [1]: inactive
Potency [8]: inactive
outcome [3]: inactive
Potency [10]: inactive
Potency [11]: inactive
Potency [4]: inactive
Potency [12]: inactive
Potency (Aromatase (Homo sapiens)): inactive

CC[C@H](C)[C@H]1O[C@]2(C=C[C@@H]1C)C[C@@H]1C[C@@H](C/C=C(\C)[C@@H](O[C@H]3C[C@H](OC)[C@@H](O[C@H]4C[C@H](OC)[C@@H](O)[C@H](C)O4)[C@H](C)O3)[C@@H](C)/C=C/C=C3\CO[C@@H]4[C@H](O)C(C)=C[C@@H](C(=O)O1)[C@]34O)O2
Potency [5]: 18.8 µM (active) and 3.61 µM (active)
Potency [6]: 21.1 µM (active) and 10.2 µM (active)
Potency [1]: inactive
Potency [2]: inactive
Potency [7]: 3.22 µM (active)
Potency [8]: 26.6 µM (active) and 3.22 µM (active)
Potency [9]: 4.59 µM [inconclusive] (active)
Potency [10]: inactive and 25.8 µM (active)
Potency [11]: inactive
Potency [4]: inactive
Potency [12]: inactive
Potency [13]: inactive
Potency (Aromatase (Homo sapiens)): inactive and 14.4 µM (active)

O=C1NCN(c2ccccc2)C12CCN(CC1COc3ccccc3O1)CC2 (configuration not stated)
Potency [5]: 23.7 µM (active)
Potency [6]: inactive
Potency [1]: inactive
Potency [2]: inactive
outcome [3]: inactive
Potency [9]: inactive
Potency [10]: inactive
Potency [11]: inactive
Potency [12]: inactive
Potency [13]: inactive
Potency (Aromatase (Homo sapiens)): inactive

Nc1ccc(Cc2ccc(N)c(Cl)c2)cc1Cl
Potency [5]: 74.4 µM (active)
Potency [2]: inactive
Potency [7]: 52.7 µM (active)
Potency [9]: 4.22 µM [inconclusive] (active)
Potency [10]: inactive
Potency [11]: inactive
Potency [13]: inactive
Potency (Aromatase (Homo sapiens)): 29.6 µM (active)

Oc1ccc(C2(c3ccc(O)cc3)CCCCC2)cc1
Potency [6]: 65 µM (active)
Potency [14]: 57.9 µM (active)
Potency [7]: 57.9 µM (active)
Potency [8]: 36.5 µM (active)
outcome [3]: inactive
Potency [9]: 0.52 µM [inconclusive] (active)
Potency [11]: 52.1 µM [inconclusive] (active)
Potency [4]: 0.818 µM (active)
Potency [13]: inactive
Potency (Aromatase (Homo sapiens)): 51.6 µM (active)

CCCSP(=O)(OCC)SCCC
Potency [5]: 28.3 µM (active)
Potency [14]: 39.9 µM (active)
Potency [1]: inactive
Potency [15]: inactive
Potency [16]: inactive
Potency [17]: inactive
Potency [2]: inactive
Potency [8]: inactive
outcome [3]: inactive
Potency [13]: inactive
Potency (Aromatase (Homo sapiens)): inactive

CCCCCCCCc1ccc(O)cc1
Potency [5]: 21.8 µM (active)
Potency [16]: inactive
Potency [17]: inactive
Potency [18]: inactive
Potency [7]: 46.1 µM (active)
Potency [8]: 30.6 µM (active)
outcome [3]: inactive
Potency [13]: inactive
Potency (Aromatase (Homo sapiens)): 31.7 µM (active)

CC(C)CCCCCOC(=O)c1ccccc1C(=O)OCCCCCC(C)C
Potency [5]: inactive
Potency [14]: inactive
Potency [1]: inactive
Potency [2]: inactive
Potency [8]: inactive
outcome [3]: inactive
Potency [10]: inactive
Potency [11]: inactive
Potency [4]: inactive
Potency [12]: inactive
Potency [13]: inactive
Potency (Aromatase (Homo sapiens)): inactive

CCOC(=O)OC1=C(c2cc(C)ccc2C)C(=O)NC12CCC(OC)CC2 (configuration not stated)
Potency [6]: 30.6 µM (active)
Potency [1]: inactive
Potency [2]: inactive
Potency [8]: 54.4 µM (active)
outcome [3]: inactive
Potency [9]: inactive
Potency [11]: inactive
Potency [12]: inactive
Potency [13]: inactive
Potency (Aromatase (Homo sapiens)): inactive

c1ccc2c(c1)[nH]c1cnccc12
Potency [5]: inactive
Potency [1]: inactive
Potency [2]: inactive
Potency [7]: inactive
outcome [3]: inactive
Potency [10]: inactive
Potency [11]: inactive
Potency [4]: inactive
Potency [12]: inactive
Potency [13]: inactive
Potency (Aromatase (Homo sapiens)): inactive

O=C(CBr)c1ccc(O)cc1
Potency [6]: 68.6 µM (active)
Potency [1]: inactive
Potency [2]: inactive
Potency [7]: inactive
Potency [8]: inactive
outcome [3]: inactive
Potency [10]: inactive
Potency [13]: inactive
Potency (Aromatase (Homo sapiens)): inactive

Nc1ccc(Sc2ccc(N)cc2)cc1
Potency [1]: inactive
Potency [7]: inactive
Potency [8]: inactive
outcome [3]: inactive
Potency [9]: inactive
Potency [11]: 0.219 µM [inconclusive] (active)
Potency [12]: inactive

CN(C)S(=O)(=O)N(SC(F)(Cl)Cl)c1ccccc1
Potency [5]: 0.109 µM (active)
Potency [6]: 0.154 µM (active)
Potency [1]: 3.47 µM (active)
Potency [2]: 24.3 µM (active)
Potency [7]: 1.22 µM (active)
Potency [8]: 1.22 µM (active)
Potency (Aromatase (Homo sapiens)): 3.44 µM (active)
